Only some compounds are listed: those with a hit (about 4.6% of all), similar ones and a draw of the others.
HSF-1 act: increases HSF-1 driven luciferase reporter signal. NIH3T3-HGL HSF-1 luciferase reporter, MG132, 8 h; 100% = twice DMSO control signal. activation, % at 9 µM. 300,000 tested, 1.7% active. AID 504408;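 active = mean replicate activation of at least 50% with a set share of replicates each reaching 50%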
FXN GAA850 act: increases GAA850 frataxin promoter reporter activity; HEK293 lucGAA850 FXN promoter luciferase reporter, 24 h; percent of 10 µM SAHA response; activation, % at 6 µM; 360,000 tested, 0.56% active; AID 540364;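 active = activation above the average of all compounds screened plus 3 SD, cutoff fixed separately per campaign, cut at about 7.5% in these data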
AHR act: activators of human aryl hydrocarbon receptor; P35869; AHR-responsive luciferase reporter cells, luminescence; activation, % at 5 µM; 320,000 tested, 2.5% active; in the data active = activation above about 47%
Target sequence (P35869 whole entry, looked up): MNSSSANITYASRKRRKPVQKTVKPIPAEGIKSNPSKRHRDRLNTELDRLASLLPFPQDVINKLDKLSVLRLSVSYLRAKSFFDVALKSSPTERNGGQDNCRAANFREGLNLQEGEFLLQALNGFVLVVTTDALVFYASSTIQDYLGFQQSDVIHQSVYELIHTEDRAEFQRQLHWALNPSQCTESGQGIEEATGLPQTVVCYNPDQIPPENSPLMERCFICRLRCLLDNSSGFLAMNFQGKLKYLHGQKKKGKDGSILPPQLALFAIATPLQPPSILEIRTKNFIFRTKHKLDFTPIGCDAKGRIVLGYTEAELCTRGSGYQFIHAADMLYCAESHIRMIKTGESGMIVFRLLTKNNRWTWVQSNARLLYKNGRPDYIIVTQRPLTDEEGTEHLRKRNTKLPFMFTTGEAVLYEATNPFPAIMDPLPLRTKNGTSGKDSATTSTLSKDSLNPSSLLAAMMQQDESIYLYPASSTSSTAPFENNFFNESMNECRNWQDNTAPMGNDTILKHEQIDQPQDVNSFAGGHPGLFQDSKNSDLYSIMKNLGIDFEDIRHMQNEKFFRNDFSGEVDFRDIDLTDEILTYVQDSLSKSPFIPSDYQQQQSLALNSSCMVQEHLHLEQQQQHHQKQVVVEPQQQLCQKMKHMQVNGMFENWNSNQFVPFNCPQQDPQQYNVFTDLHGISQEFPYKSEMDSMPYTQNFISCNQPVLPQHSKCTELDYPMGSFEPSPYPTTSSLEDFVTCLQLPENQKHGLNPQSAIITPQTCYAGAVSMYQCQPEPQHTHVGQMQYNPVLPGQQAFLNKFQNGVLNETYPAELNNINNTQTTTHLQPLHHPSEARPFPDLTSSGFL
HSF1 inhib: HSF1 inhibition. NIH3T3-HGL HSE-luciferase, MG132-induced, luminescence 8 h; active compounds read low. activity change, negative = inhibition, % at 7.5 µM (by protocol). 300,000 tested, 0.77% active. AID 2098;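 active = more than half of replicate wells show activity change below -50%, luminescence cut by over half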;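 also: luciferase reports HSF-1 transcriptional activity via heat shock element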
Each line names hits and unclear results; the compound was inactive in the other large screens.

NC(=O)c1cc(S(=O)(=O)Nc2cccc(Cl)c2)cs1	none
O=C(COC(=O)c1cc([N+](=O)[O-])ccc1N1CCOCC1)NCc1ccc(Cl)cc1Cl	none
COc1ccccc1-c1cc(-c2cc(Cl)ccc2O)n[nH]1	none
COc1ccc(NC(=O)CSc2nnc3ccc(-c4ccncc4)nn23)cc1	none
O=C(Oc1ccccc1C(=S)N1CCOCC1)c1ccccc1	none
CCn1c(/C=C/c2c[nH]c3ccccc23)nc2ccccc2c1=O	HSF-1 act 81
O=C(Nc1ccccc1)c1ccc(S(=O)(=O)N2CCCCC2)cc1	none
O=C(CCn1c(=O)oc2ccccc21)N1CCCCCC1	none
CCOC(=O)N1CCN(Cc2c(NC(=O)c3ccco3)sc(C)c2C)CC1	HSF-1 act 99.3
CCCOc1ccc2cc(C(=O)NCc3ccccc3)c(=O)oc2c1	HSF1 inhib -61
CN(Cc1ccccc1)c1nc2c(c(=O)[nH]c(=O)n2C)n1CCCc1ccccc1	none
Cc1ccc(CNC(=O)[C@H](C)N2C(=O)N3CCc4c([nH]c5ccccc45)[C@@]3(C)C2=O)cc1	HSF-1 act 97
Cc1cc(NC2CCCC2)n2ncc(-c3ccccc3)c2n1	HSF1 inhib -67
O=Cc1ccc(OCc2ccccn2)cc1	none
Cc1occc1C(=O)O/N=C(\N)c1ccc(Cl)cc1	HSF-1 act 58
Cn1c(C=O)c(C#Cc2ccccc2)c2ccccc21	AHR act 73 (no result: HSF-1 act, HSF1 inhib)
O=C(CSc1ncnc2c1nnn2Cc1ccc(F)cc1)NCC1CCCO1 (centres undefined)	HSF-1 act 63
FC(F)(F)c1cc(Cl)c2nc(-c3ccccc3)cn2c1	HSF-1 act inconclusive, AHR act 74
CC(C)OC(=O)Cn1c(=O)oc2ccccc21	HSF1 inhib -51.7
CSc1nc(-c2ccccc2)nc(N)c1C(C)=O	none (no result: FXN GAA850 act)
Cc1ccccc1S(=O)(=O)Cc1ccc(C(=O)NCCc2ccccc2)o1	none
Nc1cccc(-c2cn3cc(C(F)(F)F)cc(Cl)c3n2)c1	AHR act 63
Nc1ccc2oc(-c3cccc4ccccc34)nc2c1	AHR act 53
CC(=O)c1sc(NC(=O)Cc2c(F)cccc2Cl)nc1C	none
COc1ccc(/C(N)=N/OC(=O)c2ccco2)cc1	none
Cc1c(S(=O)(=O)Nc2ccc(Br)cc2)c(=O)n(C)c(=O)n1C	none
O=C(c1ccccc1)C(CCC(CN1CCOCC1)C(=O)c1ccccc1)CN1CCOCC1 (centres undefined)	HSF-1 act 86
Cc1c(C(=O)NCc2ccccn2)oc2ccccc12	AHR act 59
CC(=O)NCCNC(=O)c1ccc(CSc2ccc(Cl)cc2)cc1	HSF-1 act 68
COc1ccc(/C=N\NC(=O)c2ccccc2Br)cc1COc1ccc(F)cc1	none
Cc1c(O)cc2c(c1O)C(=O)CC(c1ccccc1)O2 (centres undefined)	AHR act 79
O=[N+]([O-])c1ccc(N/N=C/c2cn(-c3ccccc3)nc2-c2ccccc2)cc1	HSF-1 act 64
O=C(N/N=C/c1ccc(Br)s1)c1c[nH]c2ccccc12	HSF-1 act 56, AHR act 146
CC(C)(C)NC(=O)c1c(F)c(F)c(F)c(F)c1F	HSF1 inhib -72.0
Cc1cccc(NC(=O)c2c(F)c(F)c(F)c(F)c2F)c1	none
COc1ccccc1NC1=C(NC(C)=O)C(=O)c2ccccc2C1=O	none (no result: AHR act)
Cc1ccnc(NC(=O)Nc2ccc3c(c2)N(C)C(=O)CS3)c1	HSF-1 act 68.6
O=C(Nc1nccs1)c1ccc(-c2ccc(F)cc2)o1	HSF-1 act 73
O=C1c2cccc3c([N+](=O)[O-])ccc(c23)C(=O)N1c1ccccn1	HSF1 inhib -67.6
COc1ccc(-c2nnc(-c3ccc(C)cc3)o2)cc1	HSF-1 act 53
CC(c1ccon1)N(C)Cc1cn[nH]c1-c1ccc(F)cc1F (centres undefined)	none
Cc1sc(NC(=O)c2ccco2)c(CN2CCN(c3ccc(F)cc3)CC2)c1C	HSF-1 act 86.9
CCn1nc(C)cc1-c1nnc(Sc2ncc([N+](=O)[O-])s2)n1C	HSF-1 act 122
O=C(/C=C/c1ccco1)Nc1nnc(-c2ccco2)s1	none
O=c1c2ccccc2oc2cc(C#CC3(O)CCCCC3)ccc12	HSF1 inhib -81
CC(=O)Nc1ccc(/C=C/c2noc(-c3ccccc3O)n2)cc1	none
CCOC(=O)N1CCN(c2cccc(C)c2C)CC1	none
Cc1ccc(OCC(=O)Nc2ccccc2C(N)=O)cc1	HSF-1 act 57
Cc1cc(NCCCn2ccnc2)n2nc(C)c(-c3ccc(Cl)cc3)c2n1	AHR act 48
Cc1cccc(NC(=O)c2cnc3ccccn3c2=O)c1	none (no result: HSF-1 act, AHR act, HSF1 inhib)
Cc1cc2nc(-c3ccc(SCC(=O)N4CCOCC4)nc3)[nH]c2cc1C	AHR act 60
CCN(CC)CCn1c(/N=C/c2ccc(OC)c(OC)c2)nc2ccccc21	none
CCCNC(=O)c1c[nH]c2ccc(S(=O)(=O)N(C)c3ccc(OCC)cc3)cc2c1=O	AHR act 54.2 (no result: FXN GAA850 act)
COC(=O)c1cnc(N2CCCN(S(=O)(=O)c3ccc(C(F)(F)F)cc3)CC2)nc1C(F)(F)F	HSF-1 act 53
COc1ccc(-c2nc(-c3ccc(Br)o3)no2)cc1OC	HSF-1 act 56.7
COc1ccc(NC(=O)c2nc[nH]c2C(=O)NCc2ccccc2)cc1	none
Cc1ccc(S(=O)(=O)c2cn(C)c3cc(N4CCN(C)CC4)c(F)cc3c2=O)cc1	none
COc1ccccc1Nc1nnc(SCc2cc(=O)n3ccsc3n2)s1	none
COc1ccc(NC(=O)CC2Nc3cc(C)c(C)cc3NC2=O)c([N+](=O)[O-])c1 (centres undefined)	AHR act 61
O=[N+]([O-])c1cccc(-c2c[n+]3c(n2-c2ccccc2)SCC3)c1	none (no result: HSF-1 act, HSF1 inhib)
O=C(CSc1ncnc2nc[nH]c12)N1CCOCC1	none
COc1ccccc1NC(=S)Nc1ccccn1	AHR act 116.7
Cc1ccc(NC(=O)c2cccs2)cc1NC(=O)c1cccc(F)c1	HSF-1 act 58, AHR act 64
C/C(Cc1ccccc1)=N\NC(=O)CNC(=O)Cc1ccccc1	none
Cc1nn(Cc2ccc(F)cc2)c(Cl)c1/C=N/NC(=O)c1cccnc1	AHR act 52.1 (no result: HSF-1 act, HSF1 inhib)
COc1cc(C(=O)Nc2ccc(Oc3ncnc4sc(-c5ccccc5)cc34)cc2)cc(OC)c1OC	none
CCOC(=O)Cc1csc(NC(=O)c2csc3c2CCCC3)n1	none
O=C(NCC(c1ccco1)N1CCc2ccccc2C1)c1ccc([N+](=O)[O-])cc1 (centres undefined)	none
Cc1ccc(CNC(=O)c2cc3c(-c4ccc(Cl)cc4)nn(C)c3s2)o1	none
CCNC(=O)c1ccc(CSc2ccc(Cl)cc2)cc1	none
Cc1ccc2c(c1)-n1c(nc3ccc(Cl)cc3c1=O)C(CC(C)C)NC2=O (centres undefined)	none (no result: HSF-1 act, FXN GAA850 act, HSF1 inhib)
Clc1ccc(Nc2nc3cccnc3s2)cc1	AHR act 53
COc1cccc(NC(=O)Cn2c(=O)n(C)c(=O)c3sc4c(c32)COC(C)(C)C4)c1	none
CC(=O)C1=C(O)C(=O)N(c2ccc(Br)cc2)C1c1ccc(Br)cc1 (centres undefined)	AHR act 49
CCN1C(=O)[C@H]2[C@@H](c3ccc(C)cc3)N3C(=O)N(c4cccc(Br)c4)C(=O)[C@@]3(Cc3ccccc3)[C@H]2C1=O	none
